Reference: the supplement of paper PMC11732987, “Enantioselective OTUD7B fragment discovery through chemoproteomics screening and high-throughput optimisation” (Communications Chemistry, 2025)

How the values were obtained:
Assay in all cases: log2 ratio of Biotin-Ahx-Ub-VS probe labelling (fragment/DMSO); higher = less target engagement (more negative = stronger competition), active = hit call of the paper (q ≤ 0.05, log2 ratio ≤ -1)
Details in all cases: compound concentration: 200 uM; treatment time: 3 h
[1] = target: T1, OTUD6B (UniProt Q8N6M0)
T1 sequence (whole entry): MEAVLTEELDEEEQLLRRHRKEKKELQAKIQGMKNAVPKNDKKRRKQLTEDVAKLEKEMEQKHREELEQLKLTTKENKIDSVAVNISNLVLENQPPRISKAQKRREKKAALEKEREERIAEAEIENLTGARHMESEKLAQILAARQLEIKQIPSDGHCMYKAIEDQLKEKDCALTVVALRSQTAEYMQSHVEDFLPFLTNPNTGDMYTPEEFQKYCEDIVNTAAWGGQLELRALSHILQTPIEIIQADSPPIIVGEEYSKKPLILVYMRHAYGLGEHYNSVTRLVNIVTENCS
Method in brief: (§1)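 HEK293T lysate (495 µg per sample, in Tris/CHAPS/IGEPAL buffer with protease inhibitors) was exposed in triplicate for 3 h to fragment at 200 µM or to vehicle, then to Biotin-Ahx-Ub-VS at 0.5 µM final for 1 h. Labelled DUBs were enriched on NeutrAvidin, digested with LysC and trypsin, and analysed by diaPASEF LC-MS/MS. Spectronaut label-free quantities were normalised to the global median, and values are average log2 ratios of fragment over vehicle from an unpaired t-test. Only proteins with ≥2 unique peptides were used.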

[2] = target: T2, OTUD7B (UniProt Q6GQQ9)
T2 sequence (whole entry): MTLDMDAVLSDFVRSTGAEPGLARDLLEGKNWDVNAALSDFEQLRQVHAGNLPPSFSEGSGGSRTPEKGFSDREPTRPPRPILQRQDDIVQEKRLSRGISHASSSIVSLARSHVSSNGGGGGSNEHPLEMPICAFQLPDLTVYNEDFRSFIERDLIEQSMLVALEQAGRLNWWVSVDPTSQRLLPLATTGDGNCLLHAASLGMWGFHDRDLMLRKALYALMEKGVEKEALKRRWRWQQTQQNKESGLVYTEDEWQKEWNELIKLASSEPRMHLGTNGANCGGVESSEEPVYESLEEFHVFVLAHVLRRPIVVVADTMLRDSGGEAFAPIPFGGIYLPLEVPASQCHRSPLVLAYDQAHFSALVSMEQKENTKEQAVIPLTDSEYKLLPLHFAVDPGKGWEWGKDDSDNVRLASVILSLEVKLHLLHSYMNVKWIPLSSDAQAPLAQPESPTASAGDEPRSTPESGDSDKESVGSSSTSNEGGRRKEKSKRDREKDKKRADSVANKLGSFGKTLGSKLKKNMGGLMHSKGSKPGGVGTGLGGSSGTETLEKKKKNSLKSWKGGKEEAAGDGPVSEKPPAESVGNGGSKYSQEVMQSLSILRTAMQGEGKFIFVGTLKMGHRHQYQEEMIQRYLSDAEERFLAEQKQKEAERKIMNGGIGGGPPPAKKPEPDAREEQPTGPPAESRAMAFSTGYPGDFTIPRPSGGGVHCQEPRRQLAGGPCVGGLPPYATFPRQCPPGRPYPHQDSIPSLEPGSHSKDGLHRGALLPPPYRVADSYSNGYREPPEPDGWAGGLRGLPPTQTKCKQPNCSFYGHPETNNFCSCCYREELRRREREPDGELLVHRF
Method in brief: as §1

[3] = target: PRPF8 (UniProt Q6P2Q9)
Method in brief: as §1

[4] = target: T3, PSMD7 (UniProt P51665)
T3 sequence (whole entry): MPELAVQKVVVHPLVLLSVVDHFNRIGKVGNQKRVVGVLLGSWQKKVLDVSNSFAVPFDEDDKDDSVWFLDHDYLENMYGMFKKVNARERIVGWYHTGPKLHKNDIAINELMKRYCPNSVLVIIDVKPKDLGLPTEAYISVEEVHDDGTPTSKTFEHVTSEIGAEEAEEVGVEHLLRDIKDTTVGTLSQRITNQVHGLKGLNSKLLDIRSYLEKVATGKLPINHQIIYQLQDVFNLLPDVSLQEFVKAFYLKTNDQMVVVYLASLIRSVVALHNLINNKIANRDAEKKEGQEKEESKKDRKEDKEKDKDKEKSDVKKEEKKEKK
Method in brief: as §1

[5] = target: UCHL1 (UniProt P09936)
Method in brief: as §1

[6] = target: T4, UCHL3 (UniProt P15374)
T4 sequence (whole entry): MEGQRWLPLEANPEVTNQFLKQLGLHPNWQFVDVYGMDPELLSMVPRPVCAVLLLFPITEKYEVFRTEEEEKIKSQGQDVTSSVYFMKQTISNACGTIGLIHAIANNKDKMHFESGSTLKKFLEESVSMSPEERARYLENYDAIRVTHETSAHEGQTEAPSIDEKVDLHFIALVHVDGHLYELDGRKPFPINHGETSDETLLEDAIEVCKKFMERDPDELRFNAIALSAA
Method in brief: as §1

[7] = target: T5, UCHL5 (UniProt Q9Y5K5)
T5 sequence (whole entry): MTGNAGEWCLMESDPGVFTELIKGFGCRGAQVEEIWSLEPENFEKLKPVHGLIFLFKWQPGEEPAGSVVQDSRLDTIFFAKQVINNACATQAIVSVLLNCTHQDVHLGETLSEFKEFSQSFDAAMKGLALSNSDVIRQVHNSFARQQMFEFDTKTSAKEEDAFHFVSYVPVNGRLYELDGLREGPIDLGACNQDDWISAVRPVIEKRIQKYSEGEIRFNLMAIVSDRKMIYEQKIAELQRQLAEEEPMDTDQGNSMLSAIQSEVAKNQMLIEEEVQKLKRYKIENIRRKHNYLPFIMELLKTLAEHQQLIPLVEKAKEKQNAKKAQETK
Method in brief: as §1

[8] = target: USP10 (UniProt Q14694)
Method in brief: as §1

[9] = target: T6, USP15 (UniProt Q9Y4E8)
T6 sequence (whole entry): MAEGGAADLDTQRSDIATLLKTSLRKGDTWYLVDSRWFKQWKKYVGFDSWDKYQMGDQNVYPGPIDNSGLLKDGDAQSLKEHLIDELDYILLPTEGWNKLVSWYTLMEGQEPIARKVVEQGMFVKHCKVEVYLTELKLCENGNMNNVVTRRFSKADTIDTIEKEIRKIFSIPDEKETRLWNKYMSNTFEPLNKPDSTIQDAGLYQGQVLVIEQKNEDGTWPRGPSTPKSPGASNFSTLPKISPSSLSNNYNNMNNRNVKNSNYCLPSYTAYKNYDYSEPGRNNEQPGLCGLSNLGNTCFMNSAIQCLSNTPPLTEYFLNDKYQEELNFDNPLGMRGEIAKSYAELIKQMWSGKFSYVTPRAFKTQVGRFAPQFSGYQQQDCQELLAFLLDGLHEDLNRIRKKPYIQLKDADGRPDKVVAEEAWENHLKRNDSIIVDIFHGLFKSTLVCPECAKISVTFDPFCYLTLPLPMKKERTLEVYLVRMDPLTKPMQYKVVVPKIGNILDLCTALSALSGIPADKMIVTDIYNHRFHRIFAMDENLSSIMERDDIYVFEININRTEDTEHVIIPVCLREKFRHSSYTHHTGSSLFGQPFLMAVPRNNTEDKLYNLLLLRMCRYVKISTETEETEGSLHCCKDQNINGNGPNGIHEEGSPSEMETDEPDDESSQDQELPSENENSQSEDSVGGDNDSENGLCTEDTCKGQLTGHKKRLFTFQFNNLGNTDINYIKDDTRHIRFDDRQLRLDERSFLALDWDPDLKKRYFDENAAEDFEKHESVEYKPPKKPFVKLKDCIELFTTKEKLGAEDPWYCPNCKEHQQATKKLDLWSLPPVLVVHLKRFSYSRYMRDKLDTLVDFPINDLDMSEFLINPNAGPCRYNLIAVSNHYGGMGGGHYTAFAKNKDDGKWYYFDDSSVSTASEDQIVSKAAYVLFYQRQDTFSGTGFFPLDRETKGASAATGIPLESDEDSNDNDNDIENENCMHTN
Method in brief: as §1

[10] = target: USP16 (UniProt Q9Y5T5)
Method in brief: as §1

Measured: log2 ratio of Biotin-Ahx-Ub-VS probe labelling

Sequence of UCHL1 (P09936 whole entry, looked up): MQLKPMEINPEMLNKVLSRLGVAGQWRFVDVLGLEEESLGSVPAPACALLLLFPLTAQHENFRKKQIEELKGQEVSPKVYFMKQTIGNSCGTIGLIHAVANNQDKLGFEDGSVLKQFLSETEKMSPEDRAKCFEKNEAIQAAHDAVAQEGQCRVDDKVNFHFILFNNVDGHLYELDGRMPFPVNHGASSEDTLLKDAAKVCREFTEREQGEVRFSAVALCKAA
Sequence of USP10 (Q14694 whole entry): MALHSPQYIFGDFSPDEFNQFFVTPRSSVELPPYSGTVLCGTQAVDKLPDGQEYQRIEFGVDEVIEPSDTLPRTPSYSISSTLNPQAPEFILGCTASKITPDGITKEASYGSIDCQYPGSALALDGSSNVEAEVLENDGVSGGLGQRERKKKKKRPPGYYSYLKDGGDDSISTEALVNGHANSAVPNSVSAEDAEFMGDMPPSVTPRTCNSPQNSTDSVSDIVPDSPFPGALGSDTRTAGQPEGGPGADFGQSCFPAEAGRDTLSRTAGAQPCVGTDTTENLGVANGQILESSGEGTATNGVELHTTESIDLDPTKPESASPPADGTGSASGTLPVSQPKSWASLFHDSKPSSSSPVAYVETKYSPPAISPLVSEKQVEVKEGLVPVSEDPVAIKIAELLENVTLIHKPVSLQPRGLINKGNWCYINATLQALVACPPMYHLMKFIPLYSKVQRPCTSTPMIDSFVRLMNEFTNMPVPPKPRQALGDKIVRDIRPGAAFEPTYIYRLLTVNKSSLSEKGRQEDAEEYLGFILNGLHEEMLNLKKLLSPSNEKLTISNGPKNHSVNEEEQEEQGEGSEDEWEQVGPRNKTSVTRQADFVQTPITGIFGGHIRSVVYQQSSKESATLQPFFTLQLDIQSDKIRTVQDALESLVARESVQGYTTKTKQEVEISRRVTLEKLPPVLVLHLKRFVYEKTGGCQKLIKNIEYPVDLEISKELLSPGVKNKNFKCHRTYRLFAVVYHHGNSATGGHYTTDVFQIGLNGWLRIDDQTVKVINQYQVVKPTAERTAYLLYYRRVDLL
Sequence of USP16 (Q9Y5T5 whole entry, looked up): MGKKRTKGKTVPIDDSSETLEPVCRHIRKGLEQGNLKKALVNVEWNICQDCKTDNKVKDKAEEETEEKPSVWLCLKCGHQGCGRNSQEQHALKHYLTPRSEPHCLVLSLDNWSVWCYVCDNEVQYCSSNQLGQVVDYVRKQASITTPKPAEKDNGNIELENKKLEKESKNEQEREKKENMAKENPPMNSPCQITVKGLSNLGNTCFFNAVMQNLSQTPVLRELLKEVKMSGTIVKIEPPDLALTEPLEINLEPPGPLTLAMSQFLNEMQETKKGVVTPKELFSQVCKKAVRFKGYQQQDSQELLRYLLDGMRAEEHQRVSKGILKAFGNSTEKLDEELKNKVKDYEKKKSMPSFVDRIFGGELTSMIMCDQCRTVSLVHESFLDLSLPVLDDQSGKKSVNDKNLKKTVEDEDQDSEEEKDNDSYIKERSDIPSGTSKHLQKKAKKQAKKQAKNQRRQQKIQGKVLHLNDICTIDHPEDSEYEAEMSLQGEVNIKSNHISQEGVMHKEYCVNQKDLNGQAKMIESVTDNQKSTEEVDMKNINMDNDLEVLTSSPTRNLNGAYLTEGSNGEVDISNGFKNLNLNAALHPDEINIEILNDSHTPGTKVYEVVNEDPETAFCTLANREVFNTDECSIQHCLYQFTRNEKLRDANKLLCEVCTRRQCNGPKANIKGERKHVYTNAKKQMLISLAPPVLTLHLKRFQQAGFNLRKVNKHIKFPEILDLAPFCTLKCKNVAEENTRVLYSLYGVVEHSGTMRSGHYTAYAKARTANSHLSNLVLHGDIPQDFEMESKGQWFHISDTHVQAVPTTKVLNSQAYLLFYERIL

O=C(CCl)N1CCOC(c2cccc(F)c2)C1 (stereo not given)
active: [2] -1.75 | [5] -1.68
inactive: [1] -0.268 | [3] -0.107 | [4] -0.115 | [6] 0.156 | [7] -0.463 | [8] -0.284 | [9] -0.387 | [10] 0.0465
